Experimental data from PubChem BioAssay (Tox21).
Results filed as inconclusive are left out. Calls of active or inactive are those of the source. Unless noted, calls follow the shape of the dose curve; as a rule, active = well fitted curve in the direction sought with a large enough effect in the repeat runs; inconclusive = weak or mixed curves; inactive = no such curve, though single readings can be large; an effect the other way counts as inactive or inconclusive.

Tests used:
[1] = qHTS assay to identify small molecule agonists of the peroxisome proliferator-activated receptor delta (PPARd) signaling pathway - cell viability counter screen (AID 743211); also: nearly all actives have a fitted effect of over 55% in size; also: potency is read from the fitted curve at half-maximal effect
Procedure, shortened: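 Following 5 h plating at 37 C and 5% CO2, PPARd UAS-bla HEK293H cells took up test compounds for 17 h. Viability was quantified by luminescence 30 min after CellTiter-Glo addition at room temperature.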

[2] = target: Peroxisome proliferator-activated receptor delta (Homo sapiens) (UniProt Q03181); assay: qHTS assay to identify small molecule agonists of the peroxisome proliferator-activated receptor delta (PPARd) signaling pathway (AID 743212; calls by dose curve; also: % is scaled to controls: 0 for no effect and ±100 for the full control effect)
Chain of Peroxisome proliferator-activated receptor delta (Homo sapiens) (Q03181 whole entry, looked up): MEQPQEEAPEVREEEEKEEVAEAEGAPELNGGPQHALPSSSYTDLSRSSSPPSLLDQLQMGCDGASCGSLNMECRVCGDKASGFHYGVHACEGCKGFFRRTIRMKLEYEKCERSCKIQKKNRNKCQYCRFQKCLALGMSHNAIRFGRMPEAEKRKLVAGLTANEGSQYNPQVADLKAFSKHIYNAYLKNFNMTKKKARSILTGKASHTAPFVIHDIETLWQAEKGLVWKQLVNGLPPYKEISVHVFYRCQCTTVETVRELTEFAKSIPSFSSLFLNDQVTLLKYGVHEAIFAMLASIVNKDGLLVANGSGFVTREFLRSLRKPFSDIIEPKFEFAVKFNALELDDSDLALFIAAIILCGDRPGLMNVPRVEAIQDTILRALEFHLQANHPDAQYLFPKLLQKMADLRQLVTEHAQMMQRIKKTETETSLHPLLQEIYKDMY
Procedure, shortened: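 GeneBLAzer UAS-bla HEK293H cells carrying a PPARδ construct were exposed to compounds at 37 °C. Beta-lactamase activity was read by FRET fluorescence after 2 h at room temperature with LiveBLAzer B/G substrate.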

[3] = qHTS assay to identify small molecule antagonists of the peroxisome proliferator-activated receptor delta (PPARd) signaling pathway - cell viability counter screen (AID 743213); also: nearly all actives have a fitted effect of over 50% in size; also: potency is read from the fitted curve at half-maximal effect
Procedure, shortened: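 CellTiter-Glo was added to PPARd-bla HEK293H wells following 17 h compound treatment in the presence of 300 nM L165041. Luminescence was recorded after 30 min at room temperature.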

[4] = target: Bile acid receptor (Homo sapiens) (UniProt Q96RI1); assay: qHTS assay to identify small molecule antagonists of the farnesoid-X-receptor (FXR) signaling pathway (AID 743217; active = well fitted inhibition curve with a large enough effect in the signal ratio in the repeat runs, not every such curve was filed as active; the % refers to the signal ratio; also: % is scaled to controls: 0 for no effect and ±100 for the full control effect)
Chain of Bile acid receptor (Homo sapiens) (Q96RI1 whole entry, looked up): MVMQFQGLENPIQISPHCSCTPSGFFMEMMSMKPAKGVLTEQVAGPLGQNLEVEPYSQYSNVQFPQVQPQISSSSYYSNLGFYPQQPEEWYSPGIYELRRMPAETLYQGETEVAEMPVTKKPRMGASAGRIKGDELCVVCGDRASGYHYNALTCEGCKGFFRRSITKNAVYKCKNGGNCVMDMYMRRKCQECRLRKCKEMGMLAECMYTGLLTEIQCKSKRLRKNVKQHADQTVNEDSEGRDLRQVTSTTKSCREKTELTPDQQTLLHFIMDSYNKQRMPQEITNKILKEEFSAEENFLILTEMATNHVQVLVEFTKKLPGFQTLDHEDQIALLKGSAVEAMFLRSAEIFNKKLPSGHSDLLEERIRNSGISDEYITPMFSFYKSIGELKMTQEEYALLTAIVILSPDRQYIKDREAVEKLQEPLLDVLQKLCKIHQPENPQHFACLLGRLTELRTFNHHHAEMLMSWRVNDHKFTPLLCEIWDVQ
Procedure, shortened: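 FXR-UAS-bla HEK 293T cells pre-incubated 5 h at 37 °C, then exposed to compounds with chenodeoxycholic acid (50 uM final) for 16 h at 37 °C. Beta-lactamase reporter read by LiveBLAzer B/G FRET substrate fluorescence after 2 h at room temperature.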

[5] = qHTS assay to identify small molecule agonists of the farnesoid-X-receptor (FXR) signaling pathway - cell viability counter screen (AID 743218); also: nearly all actives have a fitted effect of over 45% in size; also: potency is read from the fitted curve at half-maximal effect
Procedure, shortened: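 FXR-UAS-bla HEK 293T cells, plated 5 h at 37 C, were exposed to compounds for 16 h at 37 C. CellTiter-Glo was then added to the same wells as the bla readout; luminescence read after 30 min at room temperature.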

[6] = target: Bile acid receptor (Homo sapiens) (UniProt Q96RI1); assay: qHTS assay to identify small molecule agonists of the farnesoid-X-receptor (FXR) signaling pathway (AID 743220; active = well fitted activation curve with a large enough effect in the signal ratio in the repeat runs, not every such curve was filed as active; the % refers to the signal ratio; also: % is scaled to controls: 0 for no effect and ±100 for the full control effect)
Procedure, shortened: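 Beta-lactamase reporter under UAS control in GeneBLAzer FXR HEK 293T cells (5000/well) measured with LiveBLAzer FRET substrate after 2 h at room temperature. Compound exposure lasted 16 h at 37C.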

[7] = target: Vitamin D3 receptor (Homo sapiens) (UniProt P11473); assay: qHTS assay to identify small molecule agonists of the vitamin D receptor (VDR) signaling pathway (AID 743222; calls by dose curve; also: % is scaled to controls: 0 for no effect and ±100 for the full control effect)
Chain of Vitamin D3 receptor (Homo sapiens) (P11473 whole entry, looked up): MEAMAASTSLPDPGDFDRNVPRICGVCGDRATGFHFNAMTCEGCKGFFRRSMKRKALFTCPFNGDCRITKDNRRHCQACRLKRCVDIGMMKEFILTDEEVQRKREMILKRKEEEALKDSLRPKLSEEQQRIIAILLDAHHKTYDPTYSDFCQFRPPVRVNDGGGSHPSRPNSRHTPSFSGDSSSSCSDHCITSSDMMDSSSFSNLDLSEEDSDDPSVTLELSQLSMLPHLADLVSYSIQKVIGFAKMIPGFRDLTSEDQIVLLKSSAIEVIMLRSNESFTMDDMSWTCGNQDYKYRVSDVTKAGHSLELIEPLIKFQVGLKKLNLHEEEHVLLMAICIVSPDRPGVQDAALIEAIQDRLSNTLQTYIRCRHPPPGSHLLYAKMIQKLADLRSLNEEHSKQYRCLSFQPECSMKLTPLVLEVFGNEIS
Procedure, shortened: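 VDR-bla cells were plated 4 h at 37C/5% CO2, then exposed to compounds in DMSO for 16 h. After LiveBLAzer B/G FRET substrate addition and 2 h at room temperature, beta-lactamase reporter fluorescence was read.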

[8] = target: Vitamin D3 receptor (Homo sapiens) (UniProt P11473); assay: qHTS assay to identify small molecule antagonists of the vitamin D receptor (VDR) signaling pathway (AID 743223; active = well fitted inhibition curve with a large enough effect in the signal ratio in the repeat runs, not every such curve was filed as active; the % refers to the signal ratio; also: % is scaled to controls: 0 for no effect and ±100 for the full control effect)
Procedure, shortened: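 Beta-lactamase activity in VDR-bla cells is measured by FRET substrate fluorescence (2 h, room temperature) after cells spend 16 h at 37C with test compound and 3 nM final 1alpha,25-dihydroxyvitamin D3.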

[9] = qHTS assay to identify small molecule agonists of the NFkB signaling pathway - cell viability counter screen (AID 1159515; calls by dose curve; also: series mostly up to about 61 µM; % is scaled to controls: 0 for no effect and ±100 for the full control effect; nearly all actives have a fitted effect of over 55% in size)
Procedure, shortened: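 NFkB-bla ME-180 cells, 2,000/well, were plated overnight at 37 C, 5% CO2, then exposed to compounds in DMSO for 5 hr. After the bla FRET read, CellTiter-Glo was added to the same wells; luminescence was read after 30 min at room temperature.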

[10] = qHTS assay to identify small molecule agonists of the endoplasmic reticulum stress response signaling pathway (AID 1159516; active = well fitted activation curve with a large enough effect in the signal ratio in the repeat runs, not every such curve was filed as active; the % refers to the signal ratio; also: % is scaled to controls: 0 for no effect and ±100 for the full control effect)
Procedure, shortened: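 CellSensor ESRE-bla HeLa cells, carrying a beta-lactamase reporter driven by the ER stress response element, were plated overnight and exposed to compounds for 5 hr at 37 C. Reporter activity was read as FRET substrate fluorescence after 2 hr at room temperature.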

[11] = qHTS assay to identify small molecule agonists of the endoplasmic reticulum stress response signaling pathway - cell viability counter screen (AID 1159517; calls by dose curve; also: series mostly up to about 61 µM; % is scaled to controls: 0 for no effect and ±100 for the full control effect; nearly all actives have a fitted effect of over 50% in size)
Procedure, shortened: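 ESRE-bla HeLa cells, 1,500 per well, seeded overnight then treated with compounds for 5 hr at 37 C. After the beta-lactamase read, viability in the same wells is measured by CellTiter-Glo luminescence after 30 min at room temperature.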

[12] = qHTS assay to identify small molecule antagonists of the retinoid-related orphan receptor gamma (ROR-gamma) signaling pathway - cell viability counter screen (AID 1159520); also: % is scaled to controls: 0 for no effect and ±100 for the full control effect; nearly all actives have a fitted effect of over 50% in size
Procedure, shortened: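 Tet-on ROR gamma CHO cells were given compounds for 2 hr, then doxycycline hyclate at 1 uM final, and incubated 16 hr at 37 C. Viability was measured as ATP content by CellTiter-Glo luminescence.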

[13] = target: Nuclear receptor ROR-gamma (Homo sapiens) (UniProt P51449); assay: qHTS assay to identify small molecule antagonists of the retinoid-related orphan receptor gamma (ROR-gamma) signaling pathway (AID 1159521; also: nearly all actives have a fitted effect of over 50% in size; also: potency is read from the fitted curve at half-maximal effect)
Procedure, shortened: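 Screening format: cell-based luciferase reporter in CHO cells with doxycycline-inducible RORγ. Compound pre-exposure lasts 2 h, doxycycline is 1 uM final, induction runs 16 h at 37 C, and ONE-Glo luminescence is read.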

[14] = qHTS assay to identify small molecule agonists of the AP-1 signaling pathway - cell viability counter screen (AID 1159525; calls by dose curve; also: nearly all actives have a fitted effect of over 55% in size)
Procedure, shortened: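 AP-1-bla ME-180 cells in Opti-MEM with 0.5% dialyzed FBS, compound exposure 5 h at 37 C in 15-point titration. Viability read in the same wells as ATP content by CellTiter-Glo luminescence, normalised to tetra-n-octylammonium bromide and DMSO controls.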

[15] = target: Peroxisome proliferator-activated receptor delta (Homo sapiens) (UniProt Q03181); assay: qHTS assay to identify small molecule antagonists of the peroxisome proliferator-activated receptor delta (PPARd) signaling pathway (AID 743215; active = well fitted inhibition curve with a large enough effect in the signal ratio in the repeat runs, not every such curve was filed as active; the % refers to the signal ratio)
Procedure, shortened: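 PPARd UAS-bla HEK293H cells were pre-incubated 5 h at 37 C, then given test compounds in DMSO plus agonist L165041 (300 nM final). After 17 h at 37 C, beta-lactamase FRET substrate was added; fluorescence read after 2 h at room temperature.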

[16] = qHTS assay to identify small molecule antagonists of the farnesoid-X-receptor (FXR) signaling pathway - cell viability counter screen (AID 743221; active = well fitted cell-killing curve with a large enough effect in the repeat runs, not every such curve was filed as active)
Procedure, shortened: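 Compound effects on cell number were measured as CellTiter-Glo luminescence in HEK 293T cells expressing FXR-UAS-bla, after 16 h at 37 C with 50 uM CDCA (final).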

[17] = qHTS assay to identify small molecule agonists of the vitamin D receptor (VDR) signaling pathway - cell viability counter screen (AID 743224)
Procedure, shortened: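 VDR-bla cells were preincubated 4 h at 37C/5% CO2, then exposed to compounds for 16 h. After the 2 h room-temperature bla FRET read, CellTiter-Glo was added to the same wells and luminescence read after 30 min.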

[18] = qHTS assay to identify small molecule antagonists of the vitamin D receptor (VDR) signaling pathway - cell viability counter screen (AID 743225); also: nearly all actives have a fitted effect of over 50% in size; also: potency is read from the fitted curve at half-maximal effect
Procedure, shortened: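 In this counter screen, VDR-bla HEK 293T cells receive test compound plus 3 nM final calcitriol for 16 h at 37C. Room-temperature steps of 2 h with the beta-lactamase substrate, then 30 min with CellTiter-Glo, precede the luminescence read.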

[19] = target: Retinoic acid receptor RXR-alpha (Homo sapiens) (UniProt P19793); assay: qHTS assay to identify small molecule agonists of the RXR signaling pathway (AID 1159527; calls by dose curve; also: % is scaled to controls: 0 for no effect and ±100 for the full control effect; nearly all actives have a fitted effect of over 35% in size)
Chain of Retinoic acid receptor RXR-alpha (Homo sapiens) (P19793 whole entry, looked up): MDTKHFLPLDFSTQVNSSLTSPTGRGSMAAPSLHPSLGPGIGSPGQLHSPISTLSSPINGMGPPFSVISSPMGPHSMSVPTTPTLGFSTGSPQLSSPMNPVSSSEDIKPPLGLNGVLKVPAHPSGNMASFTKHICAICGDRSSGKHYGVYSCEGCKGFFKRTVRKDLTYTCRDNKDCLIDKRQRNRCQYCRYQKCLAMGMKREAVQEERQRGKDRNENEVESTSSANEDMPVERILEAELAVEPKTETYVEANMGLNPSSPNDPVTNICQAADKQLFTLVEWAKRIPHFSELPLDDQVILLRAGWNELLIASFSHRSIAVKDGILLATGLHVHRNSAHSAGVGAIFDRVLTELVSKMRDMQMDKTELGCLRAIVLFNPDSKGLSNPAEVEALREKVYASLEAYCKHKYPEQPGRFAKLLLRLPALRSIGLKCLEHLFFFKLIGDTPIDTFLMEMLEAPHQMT
Procedure, shortened: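 Fluorescence ratio readout (460 vs 530 nm) from GeneBLAzer RXR-alpha HEK 293T cells after 16 hr compound treatment; cells seeded 5 hr beforehand in low-serum, charcoal-stripped medium.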

O=C(CC(=O)c1ccccc1)c1ccccc1
inactive: Potency [1] | outcome [2] | Potency [3] | outcome [4] | Potency [5] | outcome [6] | outcome [7] | Potency [8] | Potency [9] | Potency [10] | outcome [11] | Potency [12] | Potency [13] | Potency [14]

CCCCc1cc2ccccc2c(OCCN(C)C)n1
inactive: outcome [2] | Potency [3] | outcome [15] | outcome [4] | Potency [5] | outcome [6] | Potency [16] | outcome [7] | Potency [8] | Potency [17] | Potency [18] | Potency [9] | Potency [10] | outcome [11] | Potency [12] | Potency [13] | Potency [14] | Potency [19]

Cc1occc1S
inactive: Potency [1] | outcome [2] | Potency [3] | outcome [15] | Potency [5] | Potency [16] | outcome [7] | Potency [8] | Potency [17] | Potency [18] | Potency [9] | Potency [10] | outcome [11] | Potency [12] | Potency [13] | Potency [14]

CC1(C)CCC(C)(C)c2cc(NC(=O)c3ccc(C(=O)O)cc3)ccc21
active: Potency [13] 26.6 µM
inactive: Potency [1] | outcome [2] | Potency [3] | outcome [4] | Potency [5] | outcome [7] | Potency [8] | Potency [18] | Potency [9] | Potency [10] | outcome [11] | Potency [12] | Potency [14]

CC(Cc1cccc(C(F)(F)F)c1)NCCOC(=O)c1ccccc1 (stereo not drawn)
active: Potency [1] 21.1 µM | Potency [3] 18.8 µM | Potency [5] 21.1 µM | Potency [18] 16.9 µM
inactive: outcome [2] | Potency [9] | Potency [10] | outcome [11] | Potency [12] | Potency [13] | Potency [14]

CCCCCC/C=C/C=O
inactive: outcome [2] | Potency [5] | Potency [16] | Potency [17] | Potency [18] | Potency [9] | Potency [10] | outcome [11] | Potency [12] | Potency [13] | Potency [14] | Potency [19]

C=Cc1c(C)c2cc3[nH]c(cc4nc(cc5nc(cc1[nH]2)C(C)=C5CCC(=O)O)C(CCC(=O)O)=C4C)c(C)c3C=C
inactive: outcome [2] | Potency [3] | Potency [5] | outcome [7] | Potency [18] | Potency [9] | Potency [10] | outcome [11] | Potency [12] | Potency [14] | Potency [19]
active: Potency [13] 26.6 µM

CCCOc1ccc2nc(NC(=O)OC)[nH]c2c1
inactive: Potency [1] | outcome [2] | Potency [3] | Potency [5] | Potency [16] | outcome [7] | Potency [17] | Potency [18] | Potency [9] | Potency [10] | outcome [11] | Potency [12] | Potency [13] | Potency [14]

CN(C)CCCOc1nn(Cc2ccccc2)c2ccccc12
inactive: outcome [2] | outcome [15] | Potency [5] | Potency [16] | Potency [17] | Potency [18] | Potency [9] | Potency [10] | outcome [11] | Potency [12] | Potency [13] | Potency [14] | Potency [19]

CC(=O)SCc1ccco1
inactive: outcome [2] | Potency [3] | outcome [15] | Potency [5] | outcome [6] | Potency [17] | Potency [18] | Potency [9] | Potency [10] | outcome [11] | Potency [12] | Potency [13] | Potency [14] | Potency [19]

CN(C)CC/C=C1\c2ccccc2COc2ccccc21
active: Potency [1] 26.6 µM
inactive: outcome [4] | outcome [6] | Potency [16] | outcome [7] | Potency [8] | Potency [17] | Potency [18] | Potency [9] | Potency [10] | outcome [11] | Potency [12] | Potency [13] | Potency [14]

CC1CCc2cc(F)cc3c(=O)c(C(=O)O)cn1c23 (stereo not drawn)
inactive: Potency [1] | outcome [2] | Potency [3] | outcome [4] | Potency [5] | outcome [6] | Potency [16] | Potency [18] | Potency [9] | Potency [10] | outcome [11] | Potency [12] | Potency [13] | Potency [14]

CCN(CCO)CCCC(C)Nc1ccnc2cc(Cl)ccc12 (stereo not drawn)
inactive: activity change, negative = cytotoxicity [1] 9.74% [at 5.95 µM] | viability change, negative = cytotoxic [5] -0.758% [at 5.95 µM] | activity change, negative = cytotoxicity [16] 10.2% [at 5.95 µM] | activation [7] 9.25% [at 6.01 µM] | activity change, negative = cytotoxicity [17] 1.38% [at 5.95 µM] | viability change, negative = cytotoxic [18] -0.399% [at 6.95 µM] | activity, negative = cytotoxic [9] 7.84% [at 6.95 µM] | activation [10] -0.628% [at 6.95 µM] | activity change, negative = cytotoxicity [11] 5.2% [at 6.95 µM] | activity, negative = cytotoxicity [12] 0.752% [at 8.39 µM] | activity change, negative = inhibition [13] 13.3% [at 8.39 µM] | viability change, negative = cytotoxic [14] 2.23% [at 6.97 µM] | activation [19] 7.66% [at 6.98 µM]

Cc1cc(CC(=O)O)c(C)n1-c1ccc(Cl)cc1
inactive: Potency [1] | Potency [3] | outcome [4] | Potency [5] | outcome [6] | outcome [7] | Potency [8] | Potency [17] | Potency [18] | Potency [9] | Potency [10] | outcome [11] | Potency [12] | Potency [13] | Potency [14]

COc1cc(C(C)(C)C)c(O)c(C(C)(C)C)c1
inactive: Potency [1] | outcome [2] | Potency [3] | outcome [15] | outcome [4] | Potency [5] | outcome [6] | Potency [16] | outcome [7] | Potency [8] | Potency [18] | Potency [9] | Potency [10] | outcome [11] | Potency [12] | Potency [13] | Potency [14]

S=C(S)NCCNC(=S)S
inactive: Potency [1] | Potency [3] | Potency [16] | outcome [7] | Potency [17] | Potency [9] | Potency [10] | outcome [11] | Potency [12] | Potency [13] | Potency [14] | Potency [19]

Cc1ccc(O)c([C@H](CCN(C(C)C)C(C)C)c2ccccc2)c1
inactive: outcome [2] | Potency [5] | Potency [16] | outcome [7] | Potency [9] | Potency [10] | outcome [11] | Potency [12] | Potency [13] | Potency [14] | Potency [19]

CCCCCOC(=O)c1ccc(O)cc1
inactive: outcome [2] | Potency [3] | outcome [6] | Potency [16] | outcome [7] | Potency [17] | Potency [18] | Potency [9] | Potency [10] | outcome [11] | Potency [12] | Potency [13] | Potency [14] | Potency [19]
